# GIRK2 act – activators of NPY4-receptor-primed GIRK2 channels, summary, cell-based, HEK293, thallium flux. activation (% efficacy), % for hits at 37.5 µM. 34,000 tested, under 10 active. HEK293 GIRK2/NPY4 cells, thallium flux fluorescence. G protein-activated inward rectifier potassium channel 2 (Homo sapiens), P48051;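 active = primary screen hit, no activity in plain HEK293 cells, and in GIRK2-only cells above 5% efficacy rising with concentration; inactive = the rest, including fluorescent compounds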;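 note: efficacy is normalized control-subtracted fluorescence 15 s after thallium addition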
# Target sequence (P48051 whole entry, looked up): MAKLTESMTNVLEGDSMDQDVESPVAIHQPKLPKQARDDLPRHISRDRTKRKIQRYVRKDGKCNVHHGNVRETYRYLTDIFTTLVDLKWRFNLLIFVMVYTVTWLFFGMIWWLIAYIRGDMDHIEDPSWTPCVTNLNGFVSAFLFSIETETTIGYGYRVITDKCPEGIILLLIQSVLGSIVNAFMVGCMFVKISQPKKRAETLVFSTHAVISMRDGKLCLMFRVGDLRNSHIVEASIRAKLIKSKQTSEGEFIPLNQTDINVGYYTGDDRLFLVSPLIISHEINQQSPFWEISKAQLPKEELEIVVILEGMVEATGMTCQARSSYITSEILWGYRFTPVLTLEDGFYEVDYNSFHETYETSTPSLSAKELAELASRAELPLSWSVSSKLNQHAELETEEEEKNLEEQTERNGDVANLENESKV
# GluA2 TARP mod – modulators of GluA2-stargazin AMPA receptor complexes, primary screen, cell-based, membrane potential dye; calls only at 30 µM; AID 1259245, 2017; HEK293 GluA2+stargazin, membrane potential dye (FDSS), glutamate EC50; hits were called plate by plate, in both directions; Voltage-dependent calcium channel gamma-2 subunit (Mus musculus) + Glutamate receptor 2 …; 3.5% of 40,000 active;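 active = any of four per-well response measures lying three or more SD from its plate-wide compound average, in either direction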
# Calls only; – = inactive; · = no result shown; + = active, no number. The entries come from a sample that favours hits as a whole.
SMILES,GIRK2 act,GluA2 TARP mod
CC(=O)N1CCc2c(sc(NC(=O)c3ccn(C)n3)c2-c2nc3ccccc3s2)C1,·,–
COc1ccc2ncc(C#N)c(Nc3ccc(OC)c(OC)c3)c2c1,–,·
CCOc1cn2c(cc1=O)C(=O)N(CCNC(=O)c1ccc(Cl)cc1)CC2,–,–
COCCNC(=O)NCC1(c2cccs2)CC1,–,+
COc1ccc(C(=O)Nc2ccc([N+](=O)[O-])cn2)cc1OC,·,+
CC(C)S(=O)(=O)c1cccc(C(=O)Nc2sc3c(c2C(N)=O)CCCC3)c1,–,–
Cc1ccc(NC(=O)Cn2cnc3c(sc4ncccc43)c2=O)c(C)c1,–,–
CC1=C(C(=O)Nc2cccc(C(F)(F)F)c2)C(c2ccc(C)cc2)C2=C(CCCC2=O)N1 (stereo unspecified),·,+
CC(C)(C)c1ccc(OCCC(=O)O)cc1,–,–
COc1cc(C(=O)Nc2cccc(N3CCCCC3=O)c2)c([N+](=O)[O-])cc1OC,–,–
COc1ccc(OC)c(NC(=O)NCCNc2nc(C)cc(N3CCCCC3)n2)c1,–,–
NC(=O)c1ccc(NC(=O)c2ccc(=O)n(Cc3ccccc3F)c2)cc1,–,–
CCOC(=O)c1ccc(S(=O)(=O)NCCOc2ccc(-c3ccc(OC)cc3)nn2)cc1,–,–
CCOc1ccc(-c2ccc(OCCNS(=O)(=O)c3ccccc3)nn2)cc1,–,–
COc1cc([N+](=O)[O-])ccc1NC(=O)c1ccc(S(=O)(=O)N(C)C2CCCC2)cc1,·,–
CN1C=CC=C/C1=C(/C#N)c1nc(-c2ccccc2)cs1,–,+
Cc1csc(-c2cc3ccc(OC(=O)CCCCl)cc3oc2=O)n1,·,+
COC(=O)NCC(O)Cc1ccccc1 (stereo unspecified),–,–
COc1ccc(CCNc2cc(C)nc3c(-c4ccccc4OC)c(C)nn23)cc1OC,–,–
Cc1ccc(-n2nc3c(c2-n2cccc2)CN(C(=O)c2ccno2)C3)cc1C,–,–
O=S(=O)(c1ccc(F)cc1)N1CCN(c2ccc3nnc(-c4ccco4)n3n2)CC1,–,+
O=C(N1CCC(Cn2cccn2)CC1)C1(c2ccccc2)CCOCC1,–,+
CCc1ccc(S(=O)(=O)NCCCn2nc(-c3ccc(OC)cc3)ccc2=O)s1,–,+
CS(=O)(=O)c1ccc(C(=O)Nc2nnc(-c3cccnc3)o2)cc1,–,+
CCOC(=O)N1CCN(C(=O)c2cc3cccnc3n(Cc3ccccc3)c2=O)CC1,–,–
SMILES,GIRK2 act,GluA2 TARP mod
CCOC(=O)N1CCc2c(sc(NC(=O)c3ccn(C)n3)c2C(=O)OC)C1,–,+
COc1ccc(S(=O)(=O)NCC(O)(c2ccccc2)C(F)(F)F)cc1Cl (stereo unspecified),–,+
CC(c1ccccc1)N1C(=O)CC(N2CCOCC2)C1=O (stereo unspecified),·,+
O=C(NCC(O)(c1ccccc1)C1CC1)c1ccc2c(c1)OCO2 (stereo unspecified),·,–
Cc1cccc(N2CCN(S(=O)(=O)CCCNC(=O)COc3ccccc3F)CC2)c1,·,–
O=C(NCCOc1ccc(F)cc1)c1ccc([N+](=O)[O-])cc1,–,–
CCC(C)NC(=O)C(=O)Nc1c2c(nn1-c1ccc(Cl)cc1)CS(=O)(=O)C2 (stereo unspecified),–,–
Cc1[nH]c(=O)[nH]c(=O)c1CC(=O)NCc1ccc(OCc2ccccc2)cc1,–,–
COc1ccc(CNC(=O)CSc2nc(-c3ccccc3)[nH]c2S(=O)(=O)c2ccccc2)cc1,–,–
O=C(Nc1ccc2sccc2c1)c1ccno1,–,+
Cc1c(C)n2c3c(=O)n(Cc4cccc(Cl)c4)c(=O)n(C)c3nc2n1CCN(C)C,–,+
CC(O)(CNC(=O)COc1ccc2ccccc2c1)c1ccccc1 (stereo unspecified),–,–
COC(=O)c1scc(-c2ccc(C)cc2)c1S(=O)(=O)Nc1ccc(OC)c(OC)c1,–,–
CCc1ccc(S(=O)(=O)NCCCn2nc(-c3ccccc3)ccc2=O)s1,–,–
CC1CN(c2ccc(Oc3ccccc3)cc2)c2nc3c(c(=O)n(Cc4ccccc4)c(=O)n3C)n2C1 (stereo unspecified),·,–
O=S1(=O)N=C(Nc2ccc(Cl)c(C(F)(F)F)c2)c2ccccc21,·,–
CCCC(=O)N(CCN1CCOCC1)c1nc2c(OC)ccc(OC)c2s1,·,+
COc1ccc(S(=O)(=O)NCCc2ccc(N(C)C)cc2)cc1Cl,·,+
O=C(/C=C/c1ccco1)c1c(-c2ccccc2)c2ccccc2[nH]c1=O,·,–
COc1ccc(S(=O)(=O)N2CCN(c3ccc4nnc(-c5ccco5)n4n3)CC2)cc1,–,+
CCn1ccc(C(=O)Nc2sc3c(c2-c2nc4ccccc4s2)CCN(C)C3)n1,·,+
COCC(C)NC(=O)C1CN(c2nc3c(C(F)(F)F)cccc3s2)C1 (stereo unspecified),–,–
COCCn1cnc2c(-c3ccccc3)cn(CC(=O)Nc3ccc(OC)c(OC)c3)c2c1=O,–,–
COc1ccc2c(c1OC)C(=O)OC2Nc1ccc(C(=O)O)c(O)c1 (stereo unspecified),·,–
COc1cccc(C(=O)Nc2nnc(-c3ccc(C)c(C)c3)o2)c1,–,–
SMILES,GIRK2 act,GluA2 TARP mod
CC1=NN(c2ccccc2)C(=O)C1C(=O)c1ccc(S(=O)(=O)N(C)C)cc1 (stereo unspecified),–,–
COc1cc(OC)c(NC(=O)NCCNc2nc(C)cc(N3CCCCC3)n2)cc1Cl,–,+
COc1ccc(CCNC(=O)N2CCN(c3nc4c(F)cc(F)cc4s3)CC2)cc1,–,–
Cc1ccc(S(=O)(=O)c2cnc(SCC(=O)Nc3ccc(Br)cc3)[nH]c2=O)cc1,–,–
Cc1oc(-c2ccccc2)nc1COC(=O)c1nnn(-c2ccc(Cl)cc2)c1C,·,–
Cc1noc(C2CN(C(=O)CSc3ccc(F)cc3)C2)n1,·,–
CCOC(=O)c1ccccc1NC(=O)CSC1=NS(=O)(=O)c2ccccc2N1CC,–,–
CCOC(=O)c1c(SCC(=O)NCCc2ccccc2)nc(=O)[nH]c1C,–,–
CC(C)(C)n1nc2c(c1NC(=O)C(=O)NCCCc1ccccc1)CSC2,·,–
COc1ccc2sc(N(CCCN3CCOCC3)C(=O)c3ccno3)nc2c1,–,+
O=C(C1COCC(=O)N1Cc1ccccc1)N1CCN(c2ccc(F)cc2)CC1 (stereo unspecified),–,–
Cc1ccc(-n2ccnc2N2CCN(C(=O)c3ccc4ccccc4c3)CC2)cc1,–,–
CCOC(=O)N1CCc2c(sc(NC(=O)c3ccnn3CC)c2C(=O)OC)C1,–,+
Cc1nnsc1C(=O)NCCn1nc(-c2ccccc2)n(C)c1=O,–,–
CCNC(=O)C1Cc2ccccc2N1C(=O)c1ccc(S(=O)(=O)N(CC)CC)cc1 (stereo unspecified),–,–
O=C(Cc1ccc(NS(=O)(=O)c2ccc(F)cc2F)cc1)N1CCCC1,–,–
CC(=O)Nc1sc2c(c1-c1nc3ccccc3s1)CCN(Cc1ccccc1)C2,·,–
COc1ccc(OC)c(S(=O)(=O)Nc2ccc(CC(=O)NCc3cccs3)cc2)c1,–,–
Cc1ccc(-n2ncc3c(=O)n(CC(=O)N4CCc5ccccc54)cnc32)c(C)c1,·,+
COc1ccc(CCC(=O)NCC(C)(O)CCSC)cc1 (stereo unspecified),–,–
CCOC(=O)N1CCN(CC(O)COCCOc2ccc(Cl)cc2)CC1 (stereo unspecified),–,–
COc1ccc(N2CCN(C(=O)C(c3ccccc3)c3ccccc3)CC2)nn1,–,·
Cc1ccc(C(CNC(=O)CCc2ccccc2)N2CCOCC2)cc1 (stereo unspecified),–,–

# Compound activity (PubChem)
